Results reported in PubChem BioAssay (Tox21).
Values without a mark were called inactive. The source made the active and inactive calls. The call rests on the fitted dose curve; in most records, active means well fitted curve in the direction sought with a large enough effect in the repeat runs; inconclusive means weak or mixed curves; inactive means flat fitted curve, though single readings scatter.
On the % scale 0 is the no-effect control and ±100 the full control effect.

Assay: qHTS assay to test for compound auto fluorescence at 535 nm (green) in HEK293 cells (AID 720680)
Conditions: green autofluorescence 485/535 nm; series mostly up to 91.3 µM; fluorescence, % of fluorescein: at the top concentration
In the case of `CO[C@@]1(NC(=O)CSCC#N)C(=O)N2C(C(=O)O)=C(CSc3nnnn3C)CS[C@@H]21`, the “fluorescence, % of fluorescein” value is reported as -0.0168% [at 46 µM].
In the case of `Nc1ccc(Oc2ccc(N)c(N)c2)cc1`, the “fluorescence, % of fluorescein” value is reported as 0.755%.
In the case of `CCOc1ccc(NS(=O)(=O)c2ccc(N)cc2)nn1`, the “fluorescence, % of fluorescein” value is reported as -0.014% [at 46 µM].
With `C=CCCC=C` the “fluorescence, % of fluorescein” value was 0.0002% [at 95.7 µM].
For `Nc1cccc(S(=O)(=O)O)c1`, the “fluorescence, % of fluorescein” value was 0.172%.
`CC(CNC1CCCCC1)OC(=O)c1ccccc1` (stereo not given) showed a fluorescence, % of fluorescein of 0.0598% [at 18.6 µM].
With `C1CCOC1` the “fluorescence, % of fluorescein” value was 0.0675% [at 95.7 µM].
Molecule `Cc1c(-c2ccccc2)oc2c(C(=O)OCCN3CCCCC3)cccc2c1=O` has a fluorescence, % of fluorescein of -0.0807% [at 18.6 µM].
With `CCCCC1CCC(=O)O1` (stereo not given) the “fluorescence, % of fluorescein” value was 0.0354%.
With `CCCN(CCC)C(=O)C(CCC(=O)O)NC(=O)c1ccccc1` (stereo not given) the “fluorescence, % of fluorescein” value was 0.0555% [at 46 µM].
With `CCN(CC)CCOc1ccc(Cc2ccccc2)cc1` the “fluorescence, % of fluorescein” value was -0.0172% [at 46 µM].
In the case of `CCCCCCCCCCCCCCCCOP(=O)([O-])OCC[N+](C)(C)C`, the “fluorescence, % of fluorescein” value is reported as 0.0402% [at 46 µM].
In the case of `COc1ccc2nc(NC(=O)Nc3ccccc3)sc2c1`, the “fluorescence, % of fluorescein” value is reported as 0.0654% [at 46 µM].
In the case of `O=C(O)C(=O)Cc1c[nH]c2ccccc12`, the “fluorescence, % of fluorescein” value is reported as -0.0611%.
For `O=C(CC(=O)C(F)(F)F)c1ccccc1`, the “fluorescence, % of fluorescein” value was 0.0265% [at 95.7 µM].
In the case of `CCCCOc1cc(C(=O)NCCN(CC)CC)c2ccccc2n1`, the fluorescence, % of fluorescein is reported as 0.0154% [at 18.6 µM].
For `Cc1ncc(CO)c(CN)c1O`, the “fluorescence, % of fluorescein” value was -0.0349% [at 46 µM].
With `CCC/C=C/CO` the “fluorescence, % of fluorescein” value was -0.0401%.
With `COC(=O)C(C)O` (stereo not given) the “fluorescence, % of fluorescein” value was 0.0118% [at 95.7 µM].
With `CCc1nnc(NS(=O)(=O)c2ccc(N)cc2)s1` the “fluorescence, % of fluorescein” value was -0.0743% [at 46 µM].
With `N#Cc1ccc(C(c2ccc(C#N)cc2)n2cncn2)cc1` the outcome was “inactive”.
In the case of `O=C(O)[C@@H](O)[C@H](O)[C@H](O)[C@@H](O)C(=O)O`, the “fluorescence, % of fluorescein” value is reported as -0.0016% [at 46 µM].
For `Cc1cc(S(=O)(=O)O)c(N)cc1Cl`, the “fluorescence, % of fluorescein” value was -0.187%.
For `O=C(O)c1cccc(Cl)c1Cl`, the “fluorescence, % of fluorescein” value was -0.0676%.
For `Cc1c(C(=O)NCCO)[n+](=O)c2ccccc2n1[O-]`, the “fluorescence, % of fluorescein” value was -0.0574% [at 46 µM].
In the case of `CC(C)(C)c1cccc(O)c1`, the “fluorescence, % of fluorescein” value is reported as -0.0106%.
In the case of `Cc1ccc(C=O)s1`, the “fluorescence, % of fluorescein” value is reported as -0.0523%.
With `CC1(C)O[C@@H]2C[C@H]3[C@@H]4CCC5=CC(=O)CC[C@]5(C)[C@@]4(F)[C@@H](O)C[C@]3(C)[C@]2(C(=O)CCl)O1` the fluorescence, % of fluorescein was -0.0811% [at 18.6 µM].
With `COc1nc(C)nc(NC(=O)NS(=O)(=O)c2ccccc2OCCCl)n1` the “fluorescence, % of fluorescein” value was -0.131%.
With `CN1CCN(c2c(F)cc3c(=O)c(C(=O)O)cn4c3c2SCC4)CC1` the “fluorescence, % of fluorescein” value was -0.114% [at 46 µM].
Molecule `CCCCc1ccc2nc(NC(=O)OC)[nH]c2c1` has a fluorescence, % of fluorescein of -0.231% [at 18.6 µM].
In the case of `CCNCCO`, the “fluorescence, % of fluorescein” value is reported as 0.0022%.
In the case of `CN(C)CCOc1ccccc1Cc1ccccc1`, the “fluorescence, % of fluorescein” value is reported as -0.299% [at 46 µM].
In the case of `Cc1cc2nc(N)sc2cc1C`, the “fluorescence, % of fluorescein” value is reported as 0.0583%.
For `CN1CCN(c2c(F)cc3c(=O)c(C(=O)O)cn(CCF)c3c2F)CC1`, the “fluorescence, % of fluorescein” value was -0.239% [at 46 µM].
